# Data taken from PubChem BioAssay (NCATS).
# Several values for one entry are separate records, joined by “and”; a condition that tells them apart may be missing. Equal values may be shown once. Inconclusive results are not listed. Where a call stands in place of a potency, no number is given. Activity calls are given as the source filed them. Unless noted, calls come from the whole dose curve; as a rule, active = well fitted curve in the direction sought with a large enough effect; inconclusive = small, poorly fitted or top-dose-only effect, or another doubt; inactive = no such curve, though single readings can be large; an effect the other way counts as inactive or inconclusive.
# Columns and labels:
# [1] = target: Calcium and integrin-binding protein 1 (Homo sapiens) (UniProt Q99828); experiment: Primary qHTS for Identification of Calcium Integrin Binding Protein 1 (CIB1) Competitor (AID 1508620); conditions: CIB1-GST / FITC-alphaIIb peptide fluorescence polarization; series mostly up to 57.7 µM;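 note: GST tagged CIB1 binding a fluorescein labelled alphaIIb integrin peptide tracer; top concentration of the series differs between compounds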
# Summary of the method: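 Fluorescence polarization competition: CIB1-GST (1 uM final) preincubated with compound 15 min at room temperature, then FITC-labeled alphaIIb peptide (100 nM final) added for another 15 min. Polarization read at Ex 480/Em 540.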
# [2] = Primary qHTS for small molecule stabilizers of the endoplasmic reticulum resident proteome: Secreted ER Calcium Modulated Protein (SERCaMP) assay (AID 1508630); conditions: SH-SY5Y GLuc-SERCaMP (Gaussia luciferase released on ER calcium loss) secretion, thapsigargin, luminescence; series mostly up to 38.4 µM
# Summary of the method: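 The SH-SY5Y reporter protocol was run at 3 concentrations up to 38.3 uM (primary) or 11 concentrations (follow-up): 16 h compound, 100 nM thapsigargin for 4 h, then extracellular luciferase luminescence.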
# [3] = target: Cytochrome P450 3A4 (Homo sapiens) (UniProt P08684); experiment: Cytochrome P450 family 3 subfamily A member 4 (CYP3A4) small molecule antagonists: luciferase qHTS assay (AID 1645841; active = well fitted curve in the direction sought with a large enough effect in the repeat runs; an effect the other way counts as inactive or inconclusive; note: nearly all actives have a fitted effect of over 45% in size); conditions: P450-Glo CYP3A4 enzyme assay, luciferin luminescence; series mostly up to 57.4 µM
# Summary of the method: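 P450-Glo CYP3A4 enzyme with proluciferin substrate was preincubated with DMSO-dissolved compounds for 10 min at room temperature. NADPH regeneration solution started a 1 h reaction. Detection reagent stopped it, and luminescence was read after 20 min.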
# [4] = A High-Content qHTS Against Drug Library for the Identification of Small Molecules that Inhibit DYT1 Early Onset Primary Dystonia-Associated Cell Pathology (AID 1645839; calls by dose curve); conditions: HEK293 Flp-In EGFP-delE TorsinA, punctate imaging, 48 h; series mostly up to 46.1 µM
# Summary of the method: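 Induced EGFP-delE TorsinA cells are imaged after 48 h of compound treatment. Punctate fusion-protein distribution gives the %pathology value, while nuclei counts flag toxicity. Wild-type EGFP-hTOR1A cells define the normal pattern.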
# [5] = target: Cytochrome P450 2D6 (Homo sapiens) (UniProt P10635); experiment: Cytochrome P450 family 2 subfamily D member 6 (CYP2D6) small molecule antagonists: luciferase biochemical (cell-free) qHTS assay (AID 1645840; active = well fitted curve in the direction sought with a large enough effect in the repeat runs; an effect the other way counts as inactive or inconclusive; note: nearly all actives have a fitted effect of over 55% in size; note: potency is the fitted concentration of half-maximal effect); conditions: P450-Glo CYP2D6 enzyme, luciferin luminescence, 1 h; series mostly up to 57.4 µM
# Summary of the method: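 P450-Glo CYP2D6 system: proluciferin substrate converted by enzyme to luciferin, read by luminescence proportional to activity. Enzyme-substrate mix with compound 10 min at room temperature, then NADPH regeneration 1 h before detection reagent.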
# Cytochrome P450 2D6 (Homo sapiens), sequence (P10635 whole entry, looked up): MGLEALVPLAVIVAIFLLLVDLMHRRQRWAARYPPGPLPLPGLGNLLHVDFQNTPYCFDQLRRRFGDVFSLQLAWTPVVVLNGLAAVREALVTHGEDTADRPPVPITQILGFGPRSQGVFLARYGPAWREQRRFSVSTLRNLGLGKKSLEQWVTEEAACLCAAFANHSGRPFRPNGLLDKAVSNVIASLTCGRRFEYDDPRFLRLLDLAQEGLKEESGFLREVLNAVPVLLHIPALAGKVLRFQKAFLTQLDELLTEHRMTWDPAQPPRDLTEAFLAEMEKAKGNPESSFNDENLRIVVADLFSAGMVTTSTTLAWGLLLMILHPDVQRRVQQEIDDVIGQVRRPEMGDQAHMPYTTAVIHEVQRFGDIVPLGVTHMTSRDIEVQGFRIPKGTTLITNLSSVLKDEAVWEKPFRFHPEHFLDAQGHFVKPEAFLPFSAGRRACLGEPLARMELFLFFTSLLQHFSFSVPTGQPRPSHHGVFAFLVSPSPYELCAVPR
# Calcium and integrin-binding protein 1 (Homo sapiens), sequence (Q99828 whole entry, looked up): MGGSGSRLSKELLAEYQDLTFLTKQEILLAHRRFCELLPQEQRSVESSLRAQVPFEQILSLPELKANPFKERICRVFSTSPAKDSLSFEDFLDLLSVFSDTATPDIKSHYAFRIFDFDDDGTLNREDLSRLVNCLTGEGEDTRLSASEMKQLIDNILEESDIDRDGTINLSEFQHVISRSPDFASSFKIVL
# Cytochrome P450 3A4 (Homo sapiens), sequence (P08684 whole entry, looked up): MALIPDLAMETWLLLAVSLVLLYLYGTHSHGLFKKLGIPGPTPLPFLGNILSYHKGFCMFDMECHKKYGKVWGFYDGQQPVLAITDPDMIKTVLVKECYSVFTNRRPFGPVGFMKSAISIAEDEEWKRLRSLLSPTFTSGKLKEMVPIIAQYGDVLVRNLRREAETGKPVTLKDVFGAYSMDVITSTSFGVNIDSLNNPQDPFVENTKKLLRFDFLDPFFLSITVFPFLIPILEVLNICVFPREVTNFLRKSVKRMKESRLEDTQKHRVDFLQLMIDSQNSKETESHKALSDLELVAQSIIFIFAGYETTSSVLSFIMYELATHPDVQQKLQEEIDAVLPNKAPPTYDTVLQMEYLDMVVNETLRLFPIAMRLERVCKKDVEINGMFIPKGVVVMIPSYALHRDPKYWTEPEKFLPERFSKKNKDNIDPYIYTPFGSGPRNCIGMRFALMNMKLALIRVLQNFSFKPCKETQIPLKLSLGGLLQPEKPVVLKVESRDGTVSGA
compound,measurement,setting,value
CC(C)n1cnc2c(NCCCCCCNC(=O)OC(C)(C)C)nc(NCCO)nc21,Potency,[1],inactive
same,Potency,[2],inactive
CN(C)Cc1ccc(-c2nc3cccc4c3n2CCNC4=O)cc1,Potency,[1],inactive
same,Potency,[2],inactive
COC(=O)N[C@H](C(=O)N1CCC[C@@H]1c1ncc(-c2ccc(-c3ccc(-c4cnc([C@@H]5CCCN5C(=O)[C@@H](NC(=O)OC)C(C)C)[nH]4)cc3)cc2)[nH]1)C(C)C,Potency,[1],inactive
same,Potency,[2],inactive
Cc1ccc(C(=O)Nc2cccc(C(F)(F)F)c2)cc1Nc1nc(-c2cccnc2)nc2c1cnn2C,Potency,[1],inactive
same,Potency,[2],inactive
N#CC(=C(N)Sc1ccccc1N)C(C#N)=C(N)Sc1ccccc1N,Potency,[1],inactive
same,Potency,[2],inactive
COc1ccc(-c2oc3c(CC=C(C)C)c(OC4O[C@H](CO)[C@@H](O)[C@H](O)[C@@H]4O)cc(O)c3c(=O)c2OC2O[C@@H](C)[C@H](O)[C@@H](O)[C@@H]2O)cc1 (some centres not stated),Potency,[1],inactive
same,Potency,[2],inactive
CO[C@@H](C(=O)N1Cc2[nH]nc(NC(=O)c3ccc(N4CCN(C)CC4)cc3)c2C1)c1ccccc1,Potency,[1],inactive
same,Potency,[2],inactive
CC(=Cc1ccccc1)C=C1SC(=S)N(CC(=O)O)C1=O,Potency,[1],inactive
same,Potency,[2],inactive
C[N+]1(C)[C@@H]2CC(OC(=O)[C@H](CO)c3ccccc3)C[C@H]1[C@H]1O[C@@H]12 (some centres not stated),Potency,[1],inactive
same,Potency,[2],inactive
N#CC1(c2ccc(NC(=O)c3cccnc3NCc3ccncc3)cc2)CCCC1,Potency,[1],inactive
same,Potency,[2],inactive
O=C1NC(=O)C(=Cc2ccc3c(c2)OC(F)(F)O3)S1,Potency,[1],inactive
same,Potency,[2],inactive
NC(CO)(CO)CCc1ccc(Sc2cccc(OCc3ccccc3)c2)cc1Cl,Potency,[1],inactive
same,Potency,[2],inactive
CC[C@@]1(O)C[C@H](O[C@H]2C[C@H](N(C)C)[C@H](O[C@H]3C[C@H](O)[C@H](O[C@H]4CCC(=O)[C@H](C)O4)[C@H](C)O3)[C@H](C)O2)c2c(cc3c(c2O)C(=O)c2c(O)cccc2C3=O)[C@@H]1C(=O)OC,Potency,[1],inactive
same,Potency,[2],inactive
NC(=O)NN=Cc1ccc([N+](=O)[O-])o1,Potency,[1],inactive
same,Potency,[2],inactive
CC(=NNC(=S)N1CCC1)c1ccccn1,Potency,[1],inactive
same,Potency,[2],inactive
Cc1ccccc1C(C(=O)NC1CCCCC1)N(C(=O)Cn1ccnc1C)c1cccc(F)c1 (configuration not stated),Potency,[1],inactive
same,Potency,[2],inactive
CC=CC[C@@H](C)C(=O)[C@H]1C(=O)N[C@@H](C(C)C)C(=O)N(C)CC(=O)N(C)[C@@H](CC(C)C)C(=O)N[C@@H](C(C)C)C(=O)N(C)[C@@H](CC(C)C)C(=O)N[C@@H](C)C(=O)N[C@H](C)C(=O)N(C)[C@@H](CC(C)C)C(=O)N(C)[C@@H](CC(C)C)C(=O)N(C)[C@@H](C(C)C)C(=O)N1C,Potency,[1],inactive
same,Potency,[2],inactive
CO[C@H]1C(=O)[C@]2(C)[C@@H](OC)C[C@H]3OC[C@@]3(OC(C)=O)[C@H]2[C@H](OC(=O)c2ccccc2)[C@]2(O)C[C@H](OC(=O)[C@H](O)[C@@H](NC(=O)OC(C)(C)C)c3ccccc3)C(C)=C1C2(C)C,Potency,[1],inactive
same,Potency,[2],inactive
COc1ccc2c3c1OC1C[C@@H](O)C=C[C@@]31CCN(C)C2 (some centres not stated),Potency,[1],inactive
same,Potency,[2],inactive
c1cc(-c2sc(-c3ccncc3)c(-c3ccncc3)c2-c2ccncc2)ccn1,Potency,[1],inactive
same,Potency,[2],inactive
N[C@H](CSC(c1ccccc1)(c1ccccc1)c1ccccc1)C(=O)O,Potency,[1],inactive
same,Potency,[2],inactive
COc1cc(Nc2ncc(F)c(Nc3ccc4c(n3)NC(=O)C(C)(C)O4)n2)cc(OC)c1OC,Potency,[1],inactive
same,Potency,[2],inactive
CC1(C)CCC(CN2CCN(c3ccc(C(=O)NS(=O)(=O)c4ccc(NCC5CCOCC5)c([N+](=O)[O-])c4)c(Oc4cnc5[nH]ccc5c4)c3)CC2)=C(c2ccc(Cl)cc2)C1,Potency,[1],inactive
same,Potency,[2],inactive
CC#CCn1c(N2CCC[C@@H](N)C2)nc2c1c(=O)n(Cc1nc(C)c3ccccc3n1)c(=O)n2C,Potency,[1],inactive
same,Potency,[2],inactive
O=C(N[C@@H](c1ccccc1)[C@@H]1CCCCN1)c1cccc(C(F)(F)F)c1Cl,Potency,[1],inactive
same,Potency,[2],inactive
Oc1ccc(C2=Cc3ccc(O)cc3OC2)cc1,Potency,[1],inactive
same,Potency,[2],inactive
CO[C@H]1C[C@@H]2CC[C@@H](C)[C@@](O)(O2)C(=O)C(=O)N2CCCC[C@@H]2C(=O)O[C@H]([C@@H](C)C[C@@H]2CC[C@H](O)[C@H](OC)C2)CC(=O)[C@H](C)C=C(C)[C@@H](O)[C@@H](OC)C(=O)[C@H](C)C[C@H](C)C=CC=CC=C1C,Potency,[1],inactive
same,Potency,[2],inactive
CNC1CCC(N(Cc2cccc(-c3ccncc3)c2)C(=O)c2sc3c(F)ccc(F)c3c2Cl)CC1 (configuration not stated),Potency,[1],inactive
same,Potency,[2],inactive
O=c1[nH]cnc2c1ncn2[C@H]1CC[C@@H](CO)O1,outcome,[3],inactive
COc1ccc2cccc(CCNC(C)=O)c2c1,Potency,[1],inactive
same,Potency,[4],inactive
CCn1c(C(=O)N(C2CC2)C2CC2)cc2c3c(ncn3C)c(Nc3cc(C)n(C)n3)nc21,Potency,[1],inactive
same,Potency,[2],inactive
same,Potency,[5],inactive
CN[C@@H](C)C(=O)N[C@H]1CN(C(=O)CC(C)C)CC[C@H]2CC[C@@H](C(=O)NC(c3ccccc3)c3ccccc3)N2C1=O,Potency,[1],inactive
same,Potency,[2],inactive
same,Potency,[5],inactive
O=C1Nc2ccc(Cl)cc2C(C#CC2CC2)(C(F)(F)F)O1 (configuration not stated),Potency,[1],inactive
same,Potency,[2],inactive
same,Potency,[5],16.9 µM (active)
CN1CCN(CCOc2cc(OC3CCOCC3)c3c(Nc4c(Cl)ccc5c4OCO5)ncnc3c2)CC1,Potency,[2],inactive
CCOC(=O)C1=C(N)Oc2ccc(Br)cc2C1C(C#N)C(=O)OCC (configuration not stated),Potency,[1],inactive
same,Potency,[2],inactive
same,Potency,[5],13.5 µM (active) and 16.9 µM (active) and 23.9 µM (active)
